mHTT CaM bind: mHTT-calmodulin interaction abrogation. P42858. AlphaScreen His-mHTT/GST-CaM binding, luminescence. inhibition, % at 15 µM. 3.6% of 190,000 active
Pf apPOL inh: Pf-apPOL DNA polymerase inhibition; Recombinant Pf-apPOL, molecular beacon fluorescence, 1.5 h; inhibition, % at 10 µM; 0.25% of 210,000 active; AID 1794808
Each line names hits and unclear results; the compound was inactive in the other large screens; ! = not active in a repeat. The list is not random: actives were taken first. Their share in the collection is about 3.6%. No stated cut-off is given here; in the data, active means inhibition above about 50%; inactive means the rest.

COC(=O)C1=C(N)OC2=C(C(=O)CCC2)C1c1ccc(OC)c(OC)c1 (stereo not drawn)	none
CC(=O)N1CCN(C(=O)C23CC4(C)CC(C)(CC(C)(C4)C2)C3)CC1	none
CN1OCC(S(=O)(=O)NC2CCCCC2)C1c1cccc(F)c1F (stereo not drawn)	none
COc1ccc(CN(CC(O)COCc2ccccc2)S(=O)(=O)c2ccccc2Br)cc1 (stereo not drawn)	mHTT CaM bind 86.5
O=C1c2ccccc2C(=O)N1Cc1nc2ccc(I)cc2c(=O)o1	none
CC(C)n1cnc2ccc(-c3noc(Cc4c[nH]c5ccccc45)n3)cc21	mHTT CaM bind 100
COCCNC(=O)C1COC2(CCCCC2)N1C(=O)c1ccc(F)cc1 (stereo not drawn)	none
Cc1cccc(CS(=O)(=O)NCC2CCN(C(=O)NC(C)(C)C)CC2)c1	none
COc1cc(CN2CCCCCCC2)cc([N+](=O)[O-])c1O	none
Cc1ccc(Cn2cc(/C=C3\SC(=O)N(C)C3=O)c3ccccc32)cc1	none
Cc1cccc(C2=NC3(CCN(CC(=O)NCc4ccc(Cl)cc4)CC3)NC2=O)c1	mHTT CaM bind 53.3
CN(C)c1ccc(CNS(=O)(=O)c2ccc3[nH]c4c(c3c2)CCCCC4)cc1	mHTT CaM bind 55
CC(CCc1ccccc1)NC(=O)c1ccc([N+](=O)[O-])cc1Cl (stereo not drawn)	none
O=C(c1cccc(F)c1)N1CCC(n2c(-c3ccoc3)nc3cccnc32)C1 (stereo not drawn)	none
COc1cc(C2Nc3ccccc3NC3=C2C(=O)CC(c2ccc(C)cc2)C3)cc(Cl)c1O (stereo not drawn)	mHTT CaM bind 62
O=C1c2ccccc2-c2onc3c(Br)cc(O)c1c23	mHTT CaM bind 58.0
CC1=NN(c2ccccc2)C(=O)/C1=C\c1cc(C)n(-c2cccc([N+](=O)[O-])c2)c1C	none
CN(C)CCNC(=O)C1CCN(c2nc3ccc(-c4ccsc4)nc3s2)CC1	mHTT CaM bind 66
CCOc1ccc(/C=C2\C(=O)Nc3ccc(Cl)cc32)cc1	none
Cc1nc2ccc3nc(NC(=O)c4ccccn4)sc3c2s1	none
O=[N+]([O-])c1ccc(N2CCN(Cc3ccccc3)CC2)cc1NC1CC1	none
Cc1ccc(C(=O)N2CCC(CCNS(=O)(=O)c3ccc(F)c(Cl)c3)CC2)cc1	mHTT CaM bind 61.9
CC(C)n1c2ccc(Br)cc2c2nc3ccccc3nc21	Pf apPOL inh 82
CC1=NN(c2ccccc2)C(=O)/C1=C/c1ccc(N)cc1	mHTT CaM bind 57
O=C1C2C3C=CC(CO)(O3)C2C(=O)N1c1ccc(F)cc1 (stereo not drawn)	none
COc1cccc(NC(=O)CN(C)S(=O)(=O)c2ccc3[nH]c4c(c3c2)CCCC4)c1	none
Cc1cccc(-c2csc3c(=O)n(Cc4cccc(F)c4)cnc23)c1	none
COc1ccc(OC)c(NC(=O)C2c3ccccc3C(=O)N3CCc4ccccc4C23)c1 (stereo not drawn)	none
N#Cc1c(C(F)(F)F)cc(-c2ccccc2)nc1SCCC(N)=O	none
COc1ccc(CCN2COc3ccc4c5c(oc4c3C2)C(=O)c2ccccc2C5=O)cc1OC	none
COCC(=O)Nc1ccc(Nc2ccc(-n3cccn3)nn2)cc1	mHTT CaM bind 99.2
Cc1cc2[nH]c(C(=O)Nc3ccc(F)cc3C)c(CN(C)C)c2s1	none
Cc1nc2c(C(=O)NC3CC3)cnn2c(C)c1Cc1ccc(F)cc1	mHTT CaM bind 64
Cc1cc(O)c(N=Cc2cc3c(cc2[N+](=O)[O-])OCO3)cc1C	mHTT CaM bind 70
COCCN=C1Nc2ccccc2NC12CCCN(C(=O)c1ccncc1)C2 (stereo not drawn)	none
COc1ccc(CN2CCc3nc(Nc4ccc5c(c4)OCCO5)ncc3C2)cc1OC	none
COc1cccc(C(=O)NC2CC(O)C(CO)C2)c1OC (stereo not drawn)	none
O=C(Nc1ccccc1F)C1CCc2nc(N3CCN(C(=O)C4CCC4)CC3)sc2C1 (stereo not drawn)	none
O=C(Nc1cc(-c2ccco2)nn1CCO)c1ccc(S(=O)(=O)N2CCOCC2)cc1	none
OCCn1c(-c2ccc(F)cc2)csc1=Nc1ccc(F)cc1	none
CCCS(=O)(=O)N1CCCc2cc(NC(=O)c3cc(Cl)ccc3OC)ccc21	none
COc1ccc(C2CCC3(CCC(=O)N3CCOC(=O)C(C)C)CC2)cc1 (stereo not drawn)	none
CCOc1ccc2nc(C)cc(Nc3ccc(C)c(Cl)c3)c2c1	mHTT CaM bind 95
CCC(=O)N1CCCC(c2nc(CCNC(=O)C3CC3)cs2)C1 (stereo not drawn)	none
COc1ccccc1CN1CCc2nc(N3CCN(c4ccccc4F)CC3)ncc2C1	none
O=C(Nc1nnc(C2CC2)o1)c1ccc(S(=O)(=O)N2CCCc3ccccc32)cc1	mHTT CaM bind 67!
Cc1ccc(-c2nnc(C)c(N3CCC(C)CC3)n2)cc1	mHTT CaM bind 82.2
Cc1ccc(-c2cn3cc(C(=O)NC(C)c4cccnc4)ccc3n2)cc1 (stereo not drawn)	mHTT CaM bind 51.4
NC(=O)c1c(NC(=O)CCN2C(=O)c3cccc([N+](=O)[O-])c3C2=O)sc2c1CCCC2	none
COc1ccc(C)cc1NS(=O)(=O)c1ccc2[nH]c3c(c2c1)CCCC3	mHTT CaM bind 81
Cc1ccccc1C1=N/C(=C\c2cccc(I)c2)C(=O)O1	none
O=C(NCCCN1CCCCC1)c1ccc(N2CCNC(c3ccccc3)C2)nc1 (stereo not drawn)	none
O=[N+]([O-])c1cccc(CNc2cccc(F)c2)c1	none

Screening results as filed in PubChem BioAssay.
